In experiment [1] the target is Cytochrome P450 1A2 (Homo sapiens) (UniProt P05177). Nature of the experiment: p450-cyp1a2 (AID 410; calls by dose curve; note: potency is the fitted concentration of half-maximal effect). The method, boiled down: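 Read-out is luminescence from luciferin produced by CYP1A2 demethylation of Luciferin-ME (100uM, at Km). Detection reagent stopped the 60 min NADPH-dependent reaction; signals were normalized to 57 uM furafylline.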
Experiment [2] addresses Glucocorticoid receptor (Homo sapiens) (UniProt P04150). Kind of experiment: GR-EFC Redistribution (AID 451; calls by dose curve; note: potency is the fitted concentration of half-maximal effect). The following applies: CHO-K1 GR-EFC translocation, beta-gal luminescence, 2 h. The method in brief:
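CHO-K1 cells expressing nuclear EA and GR-ED fragments of b-gal; compounds titrated up to 46 uM final, 2 h at 37 C. GR nuclear translocation read as complemented b-gal luminescence after 1 h RT detection.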

The target of experiment [3] is 3',5'-cyclic-AMP phosphodiesterase 4B (Homo sapiens) (UniProt Q07343). Nature of the experiment: qHTS Assay for Inhibitors of PDE-IV (AID 607; active = well fitted activation curve with a large enough effect in the main read-out, with a control signal flat, not every such curve was filed as active). The method in brief:
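ACTOne HEK293 cells carry a modified cAMP-gated CNG channel and express endogenous PDE4; plated 1000 cells/well, compounds up to 22.9 uM final. Membrane-potential dye fluorescence (ex 535/em 590) was read; parental cells received 10 uM forskolin + 100 uM RO 20-1724.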
For orientation: qHTS replaces the single test concentration by a dilution series.

The target of experiment [4] is Cytochrome P450 2C9 (Homo sapiens) (UniProt P11712). Kind of experiment: qHTS Assay for Inhibitors and Substrates of Cytochrome P450 2C9 (AID 883). Note: nearly all actives have a fitted effect of over 60% in size. The method, boiled down:
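Signal: luciferase luminescence reporting luciferin produced by CYP2C9. Conditions: 10nM enzyme, Luciferin-H 100uM at KM, 25mM KPO4, 37C, 60 min NADPH-driven reaction. Reference: 57uM sulphaphenazole as 100% inhibition.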

The target of experiment [5] is Cytochrome P450 2D6 (Homo sapiens) (UniProt P10635). Kind of experiment: qHTS Assay for Inhibitors and Substrates of Cytochrome P450 2D6 (AID 891).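 Note: luciferin methyl ether substrate demethylated by CYP2D6 with NADPH regeneration; nearly all actives have a fitted effect of over 60% in size.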 The method in brief: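 Luminescent read-out of luciferin formed by 5 nM human CYP2D6 demethylating 30 uM Luciferin-ME EGE (Km level) over 60 min at room temperature after NADPH regeneration addition. Data normalized to full inhibition by 1.43 uM quinidine.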
Sequence of Cytochrome P450 2D6 (Homo sapiens) (P10635 whole entry, looked up): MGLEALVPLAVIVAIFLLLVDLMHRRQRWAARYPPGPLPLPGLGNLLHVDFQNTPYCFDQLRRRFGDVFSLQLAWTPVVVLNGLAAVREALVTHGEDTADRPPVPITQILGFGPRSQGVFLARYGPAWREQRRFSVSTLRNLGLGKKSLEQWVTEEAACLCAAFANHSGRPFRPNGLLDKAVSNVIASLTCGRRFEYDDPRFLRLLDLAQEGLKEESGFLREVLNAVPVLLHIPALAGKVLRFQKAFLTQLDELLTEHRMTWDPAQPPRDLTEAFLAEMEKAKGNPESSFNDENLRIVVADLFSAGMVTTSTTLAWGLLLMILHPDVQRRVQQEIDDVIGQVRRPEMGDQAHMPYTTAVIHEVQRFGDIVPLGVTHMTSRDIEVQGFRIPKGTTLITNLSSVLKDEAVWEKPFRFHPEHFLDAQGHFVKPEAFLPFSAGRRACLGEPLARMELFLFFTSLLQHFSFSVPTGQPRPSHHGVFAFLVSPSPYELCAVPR

The target in experiment [6] is Cytochrome P450 2C19 (Homo sapiens) (UniProt P33261). Nature of the experiment: qHTS Assay for Inhibitors and Substrates of Cytochrome P450 2C19 (AID 899). Note: nearly all actives have a fitted effect of over 60% in size. The method in brief:
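Signal comes from luciferase acting on luciferin released by CYP2C19-mediated hydroxylation of Luciferin-H EGE, 10uM (KM). Assay mix: 5nM enzyme, 50mM KPO4; 60 min at 37C with NADPH regeneration. Data normalized against 57uM ketoconazole.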

Structures are written as SMILES. Values without a mark were called inactive. Inconclusive results are not listed. Active and inactive are the calls of the source. Unless noted, calls come from the whole dose curve; as a rule, active = well fitted inhibition curve with a large enough effect; inconclusive = small, poorly fitted or top-dose-only effect; inactive = no such curve, though single readings can be large or run the other way. Some results are limits rather than exact numbers.

Here are results for 2 molecules from PubChem BioAssay (NCATS).

Sequence of 3',5'-cyclic-AMP phosphodiesterase 4B (Homo sapiens) (Q07343 whole entry, looked up): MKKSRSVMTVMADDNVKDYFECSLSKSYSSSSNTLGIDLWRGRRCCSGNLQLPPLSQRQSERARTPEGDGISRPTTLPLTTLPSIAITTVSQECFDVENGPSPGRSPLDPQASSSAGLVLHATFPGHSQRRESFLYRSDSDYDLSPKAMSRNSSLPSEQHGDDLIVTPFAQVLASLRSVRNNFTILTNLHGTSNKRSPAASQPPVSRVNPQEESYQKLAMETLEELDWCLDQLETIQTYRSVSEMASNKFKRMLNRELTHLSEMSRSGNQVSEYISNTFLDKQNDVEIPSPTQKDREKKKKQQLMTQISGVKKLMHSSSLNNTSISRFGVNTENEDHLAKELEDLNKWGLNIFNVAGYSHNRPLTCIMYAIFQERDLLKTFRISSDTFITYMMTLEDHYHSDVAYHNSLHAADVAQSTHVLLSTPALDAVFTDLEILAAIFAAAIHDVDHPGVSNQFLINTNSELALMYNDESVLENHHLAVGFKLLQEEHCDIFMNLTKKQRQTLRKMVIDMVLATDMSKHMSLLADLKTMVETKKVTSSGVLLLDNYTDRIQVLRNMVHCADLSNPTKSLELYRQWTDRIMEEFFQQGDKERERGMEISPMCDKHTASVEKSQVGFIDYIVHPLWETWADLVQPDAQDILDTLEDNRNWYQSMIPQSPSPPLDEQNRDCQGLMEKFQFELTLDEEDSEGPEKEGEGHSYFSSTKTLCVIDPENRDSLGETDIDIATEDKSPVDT
Sequence of Cytochrome P450 1A2 (Homo sapiens) (P05177 whole entry, looked up): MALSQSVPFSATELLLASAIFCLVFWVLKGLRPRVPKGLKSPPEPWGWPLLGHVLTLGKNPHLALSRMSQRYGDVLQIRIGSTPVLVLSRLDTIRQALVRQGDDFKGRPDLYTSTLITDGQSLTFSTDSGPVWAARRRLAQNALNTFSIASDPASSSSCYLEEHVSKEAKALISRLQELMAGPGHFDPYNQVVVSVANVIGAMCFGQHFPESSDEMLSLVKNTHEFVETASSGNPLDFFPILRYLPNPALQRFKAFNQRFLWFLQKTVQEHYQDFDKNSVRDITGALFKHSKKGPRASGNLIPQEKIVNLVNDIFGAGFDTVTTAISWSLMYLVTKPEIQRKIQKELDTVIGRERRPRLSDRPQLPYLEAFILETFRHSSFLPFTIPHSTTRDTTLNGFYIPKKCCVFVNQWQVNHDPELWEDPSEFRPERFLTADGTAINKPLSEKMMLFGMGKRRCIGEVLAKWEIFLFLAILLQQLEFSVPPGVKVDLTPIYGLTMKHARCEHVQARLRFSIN
Sequence of Cytochrome P450 2C9 (Homo sapiens) (P11712 whole entry, looked up): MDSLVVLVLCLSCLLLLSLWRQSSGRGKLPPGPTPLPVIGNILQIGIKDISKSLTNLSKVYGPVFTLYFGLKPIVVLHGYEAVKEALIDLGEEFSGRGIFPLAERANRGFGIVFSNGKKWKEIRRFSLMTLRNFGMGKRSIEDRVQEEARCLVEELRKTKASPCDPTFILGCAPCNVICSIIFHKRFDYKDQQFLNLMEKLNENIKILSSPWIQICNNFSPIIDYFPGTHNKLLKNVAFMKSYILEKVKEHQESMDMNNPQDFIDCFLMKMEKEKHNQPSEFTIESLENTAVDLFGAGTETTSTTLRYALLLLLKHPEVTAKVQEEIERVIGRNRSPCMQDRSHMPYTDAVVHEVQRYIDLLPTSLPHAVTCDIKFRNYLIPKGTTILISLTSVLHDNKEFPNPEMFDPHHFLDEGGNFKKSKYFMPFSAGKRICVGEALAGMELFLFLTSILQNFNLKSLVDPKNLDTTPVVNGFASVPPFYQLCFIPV
Sequence of Glucocorticoid receptor (Homo sapiens) (P04150 whole entry, looked up, the tested form may be a part): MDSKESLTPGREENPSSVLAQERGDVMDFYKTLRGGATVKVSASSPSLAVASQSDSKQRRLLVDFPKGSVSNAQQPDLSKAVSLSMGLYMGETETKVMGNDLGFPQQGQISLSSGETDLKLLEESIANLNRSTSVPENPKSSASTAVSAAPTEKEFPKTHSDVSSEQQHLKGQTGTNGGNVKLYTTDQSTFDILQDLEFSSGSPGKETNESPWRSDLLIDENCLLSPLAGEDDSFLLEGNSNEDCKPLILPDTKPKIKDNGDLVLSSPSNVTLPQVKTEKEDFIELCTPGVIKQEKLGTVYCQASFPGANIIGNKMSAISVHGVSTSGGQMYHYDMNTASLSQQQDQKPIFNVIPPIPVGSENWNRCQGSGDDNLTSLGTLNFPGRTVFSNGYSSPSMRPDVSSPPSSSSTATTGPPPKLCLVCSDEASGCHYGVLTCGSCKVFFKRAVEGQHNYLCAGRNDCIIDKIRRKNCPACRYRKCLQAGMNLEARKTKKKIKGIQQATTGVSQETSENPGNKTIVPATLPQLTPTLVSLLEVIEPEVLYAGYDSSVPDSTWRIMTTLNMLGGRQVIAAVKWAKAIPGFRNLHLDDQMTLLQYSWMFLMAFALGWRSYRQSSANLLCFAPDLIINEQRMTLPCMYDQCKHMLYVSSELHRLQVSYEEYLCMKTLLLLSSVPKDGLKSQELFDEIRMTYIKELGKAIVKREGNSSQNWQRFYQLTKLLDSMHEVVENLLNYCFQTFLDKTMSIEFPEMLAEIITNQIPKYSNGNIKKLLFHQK
Sequence of Cytochrome P450 2C19 (Homo sapiens) (P33261 whole entry, looked up): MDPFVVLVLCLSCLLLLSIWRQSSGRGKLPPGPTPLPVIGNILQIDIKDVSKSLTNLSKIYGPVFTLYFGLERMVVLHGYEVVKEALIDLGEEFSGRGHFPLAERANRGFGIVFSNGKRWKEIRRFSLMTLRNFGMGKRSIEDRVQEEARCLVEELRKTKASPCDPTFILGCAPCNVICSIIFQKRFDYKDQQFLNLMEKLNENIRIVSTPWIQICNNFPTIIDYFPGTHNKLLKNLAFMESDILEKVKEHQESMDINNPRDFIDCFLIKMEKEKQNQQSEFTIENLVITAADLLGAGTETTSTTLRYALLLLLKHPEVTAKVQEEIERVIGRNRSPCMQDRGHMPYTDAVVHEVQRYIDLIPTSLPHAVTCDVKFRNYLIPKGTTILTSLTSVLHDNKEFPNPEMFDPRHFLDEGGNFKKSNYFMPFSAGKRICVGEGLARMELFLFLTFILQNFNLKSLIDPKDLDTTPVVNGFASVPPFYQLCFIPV

Take `CC(C)C[C@@H](CC(=O)N[C@H](CC(=O)N[C@@H]1CCNC[C@H]1C(=O)N[C@H](CC(=O)N[C@@H](CCC(=O)O)CC(=O)O)Cc1c[nH]c2ccccc12)C(C)C)NC(=O)[C@@H]1CNCC[C@H]1N`: the Potency result in experiment [1], in experiment [3], in experiment [4], in experiment [5] and in experiment [6] was “inactive” throughout. Moreover, the Potency in experiment [2] is over 46 µM.

Take `CC(C)C[C@@H](CC(=O)N[C@@H](CCC(=O)O)CC(=O)O)NC(=O)[C@@H]1CNCC[C@H]1NC(=O)C[C@@H](NC(=O)C[C@H](Cc1ccccc1)NC(=O)[C@@H]1CCCC[C@H]1N)C(C)C`: the figures for the Potency in experiment [1] and in experiment [2] were 31.6 µM (active) and over 46 µM, respectively. Further, the Potency result in experiment [3], in experiment [4] and in experiment [5] was “inactive” in each case.
